Pf growth 48h: Primary qHTS for delayed death inhibitors of the malarial parasite plastid, 48 hour incubation; AID 504832, 2011; 5.9% of 310,000 active; P. falciparum luciferase growth in erythrocytes, 48 h; Potency, µM (titrated, usually from 28.7 µM), for the others: top-dose activity change, negative = inhibition, hits mostly inhibitors; further: potency means the concentration at half of the fitted maximal effect; on the % scale 0 is the no-effect control and ±100 the full control effect
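A one-generation exposure of luciferase-tagged malaria parasites in RPMI 1640/Albumax erythrocyte culture, 37 C and 5% CO2. Inhibition is inferred from decreased luminescence after adding detection reagent.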
Pf growth 96h: Primary qHTS for delayed death inhibitors of the malarial parasite plastid, 96 hour incubation. AID 504834, 2011. 6.9% of 320,000 active. P. falciparum luciferase reporter growth, 96 h. Potency, µM (series often up to 28.7 µM), for the others: at the top dose activity change, negative = inhibition, usual class: inhibitors; further: potency means the concentration at half of the fitted maximal effect; on the % scale 0 is the no-effect control and ±100 the full control effect
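Two-generation exposure (96 h) targets delayed-death phenotype. Reporter parasites carrying integrated firefly luciferase, in red cells at 2% hematocrit and 0.05% parasitemia final, kept at 37 C, 5% CO2; luminescence loss indicates inhibition.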
Shiga toxin inh: A qHTS for Small Molecule Inhibitors of Shiga Toxin; Vero cells, Shiga toxin protein synthesis inhibition reporter; inhibition, % at 38.7 µM; 9.2% of 290,000 active; in the data active means inhibition mostly above about 28%, no sharp cut-off; inactive means mostly below about 43%; further: 0% is about no effect
CHX counter: Cycloheximide Counterscreen for Small Molecule Inhibitors of Shiga Toxin; cell reporter, cycloheximide protein synthesis inhibition counterscreen; max response, %; 12% of 300,000 active; in the data active means max response mostly above about 13%, no sharp cut-off; inactive means mostly below about 14%; further: read at 38.3 µM for the half of the compounds with a filed dose; 0% is about no effect
An asterisk follows results filed as active; ? = inconclusive; / = no result given; [ ] = another dose, or the depositor's remark. This is a sample that favours compounds with a hit; in the whole collection about 21% have one here. Unless noted, the call rests on the fitted dose curve; in most records, active means well fitted inhibition curve with a large enough effect; inconclusive means small, poorly fitted or top-dose-only effect, or another doubt; inactive means no such curve, though single readings can be large or run the other way.

SMILES	Pf growth 48h	Pf growth 96h	Shiga toxin inh	CHX counter
CC(C)CCC(CCNCc1ccccn1)c1ccc2c(c1)OCO2 (stereo not given)	?	10.4µM*	-6.9	0.8
Cc1cc(C)n2nc(SCC(=O)N(CC(C)C)c3c(N)n(CC(C)C)c(=O)[nH]c3=O)nc2n1	7.3%	3.9%	-6.3	-2.3
CCc1ccc(NC(=O)C(=O)N/N=C(\C)CC(=O)Nc2ccccn2)cc1	77.4%	?	47.8*	35.5*
CCCCCc1cc(=O)oc2c(C(CCN3CCCCC3)c3ccc4c(c3)OCO4)c(OC)cc(OC)c12 (stereo not given)	10.4µM*	4.65µM*	-6.8	-5.6
CN1CCc2ccc3c4c2[C@]1(C)Cc1cccc(c1-4)OCO3	/	/	1.1	0.1
CCn1c2ccccc2c2c3ncc4cccn4c3ccc21	35.8%	54.7%	28.1	15.8*
O=C(CSc1nnc(-c2ccc(Br)cc2)o1)N1CCN(C(=O)c2ccco2)CC1	?	?	14.1	-2.2
CSc1ccccc1NC(=O)Cn1c(-c2cscn2)nc2ccccc21	-18.4%	-3.8%	-2.8	1.0
COc1ccc(-c2cn(-c3ccc(Br)cc3)c3[n+]2CCS3)cc1	1.04µM*	?	-9.0	-1.6
CCCNC(=O)c1ccc(SC)cc1OC	11.0%	?	16.7	12.2
CCCCNC(=O)C(c1ccc(OCC(=O)OC)c(C(=O)OC)c1)N(CCc1c[nH]c2ccccc12)C(=O)CCCCCN1C(=O)NC(c2ccc(-c3ccccc3)cc2)C(C(=O)OCc2ccccc2)=C1C (stereo not given)	2.33µM*	2.94µM*	-10.0	-2.9
COc1ccc(NS(=O)(=O)c2ccc(-c3n[nH]c(=S)n3Cc3ccccc3)cc2)cc1	?	3.6%	7.0	-0.3
Cc1ccc(N=Cc2cc(Cc3ccccc3Cl)cc([N+](=O)[O-])c2O)c(O)c1	44.6%	-20.0%	55.5	30.5*
CN1C(=O)Cc2cc(S(=O)(=O)N3CCN(c4cccc(C(F)(F)F)c4)CC3)ccc21	-17.7%	?	-6.6	-5.0
CSCC[C@H](NC(=O)[C@@H]1Cc2ccccc2CN1)C(=O)Nc1cccc(C)c1	-22.5%	-13.8%	29.0	15.7
CCn1c(O)c(/C=C2\C=Nc3ccccc32)sc1=Nc1ccccc1	?	2.2%	98.1*	26.7*
O=c1cc(-c2ccccc2)[nH]n2cnnc12	0.1%[0.00184 µM]	25.6%	13.9	4.9
Cc1cccc(C(=O)N2CCN(S(=O)(=O)N3CCCCCC3)CC2)c1	28.1%	44.7%	-5.2	-5.8
COc1ccc(CN2CCN(C(=O)c3c(-c4ccccc4)noc3C)CC2)cc1F	?	-1.0%	/	/
O=C(Nn1cnnc1)C1Cc2ccccc2CN1S(=O)(=O)c1ccc(F)cc1 (stereo not given)	15.7%	8.28µM*	6.1	2.8
COC(=O)N/N=C/c1cn(CCOc2cccc(OC)c2)c2ccccc12	-1.1%	?	37.9	8.4
C[C@H](NC(=O)C1CCN(S(=O)(=O)c2ccccc2)CC1)C(=O)NCc1ccc(Cl)cc1Cl	15.5%	?	3.9	6.7
CCOc1ccc(C2=NNC(c3cccs3)=Nc3ccc(OC)cc32)cc1OCC	11.7µM*	-14.5%	52.2*	26.6*
C/C(N)=C(/C#N)C(=O)COC(=O)c1ccc(OCC2CCCO2)cc1 (stereo not given)	29.3%	-2.7%	50.3*	22.2*
Cc1ccc(NP(=O)(c2ccccc2)c2nc3ccccc3s2)cc1 (stereo not given)	-1.5%	26.0%	62.2*	31.5*
SMILES	Pf growth 48h	Pf growth 96h	Shiga toxin inh	CHX counter
CCCCSc1nc2sc3c(c2c(=O)n1-c1ccccc1)CCN(C)C3	5.22µM*	4.15µM*	-9.1	-2.0
CCN1CCN(Cc2ccc(NC(=O)c3cc(NC(=O)C4=NN(c5ccccc5)C(=O)C4)cc(OC)c3)cc2C(F)(F)F)CC1	0.928µM*	0.329µM*	11.8	3.5
S=C(Nc1ccccc1)Nc1ccccc1-n1cccc1	?	?	27.8	22.3*
O=C(CCNS(=O)(=O)c1ccccc1)OCC(=O)c1ccc(Br)cc1	-22.0%	21.2%	/	/
O=C1/C(=C/c2cccnc2)SC(=S)N1CC1CCCO1 (stereo not given)	0.0%	-21.8%	12.0	-2.0
CCCCNC(=O)Nc1ccc(C(O)(C(=O)OC)C(F)(F)F)cc1 (stereo not given)	3.1%	2.1%	4.8	0.7
CCOC(=O)C1CCCCN1C(=O)c1oc2c(Cl)cc(C)cc2c1C (stereo not given)	53.2%	?	117.6*	45.6*
COc1ccccc1CNC(=O)C(NC(=O)c1ccccc1)C(C)C (stereo not given)	13.1µM*	-4.6%	21.7	0.6
NNC(=O)CCn1nnc2ccccc21	20.0%	57.1%	-5.0	-1.8
Cc1ccc(CNC(=O)Cc2nc3nc(C)cc(C)n3n2)cc1	52.5%	-94.5%	-10.8	-2.8
O=C(c1cccs1)c1ccc(-c2cccs2)s1	-19.7%	?	36.5	30.3*
